Test results from the supplement of paper PMC7156485.
Several values for one entry are separate records, joined by “and”; a condition that tells them apart may be missing. Equal entries are not always repeated. ± gives the standard deviation of the averaged measurements.

What was measured:
Conditions in all cases: concentration: 10 µM; 24 h
HCC1569 [1] = assay: cell number relative to DMSO (% of DMSO); higher = more cells (less growth inhibition / toxicity)
Method in brief: (§1)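 HCC1569 and TDF cells were seeded at 800 per well in 384-well plates in RPMI with 10% FBS and treated with compounds at 10 µM for 24 h at 37 °C, in triplicate. After fixation in 3.7% formaldehyde, cells were stained with a rabbit anti-H1.0 antibody, an AlexaFluor 647 secondary and DAPI, and six fields per well were imaged at ×10. H1.0 nuclear intensity or cell number is given as percent of the plate control, using the median of replicates, with HCC1569 values smoothed for positional effects.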

TDF [2] = assay: as above
Method in brief: as §1

TDF [3] = assay: H1.0 immunofluorescence intensity relative to DMSO (% of DMSO); higher = stronger H1.0 induction, active = 120 or more
Method in brief: as §1

HCC1569 [4] = assay: H1.0 immunofluorescence intensity relative to DMSO (% of DMSO); higher = stronger H1.0 induction, active = 140 or more
Method in brief: as §1
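Throughout, for H1.0 immunofluorescence intensity relative to DMSO: TDF is a line of transformed human dermal fibroblasts of mesenchymal origin.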
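Throughout, for cell number relative to DMSO: TDF denotes transformed human dermal fibroblasts of mesenchymal origin.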

SMILES	cell number (HCC1569 [1])	cell number (TDF [2])	H1.0 immunofluorescence intensity (TDF [3])	H1.0 immunofluorescence intensity (HCC1569 [4])
COc1c(N2CC3CCCNC3C2)c(F)cc2c(=O)c(C(=O)O)cn(C3CC3)c12.Cl (centres undefined) [Moxifloxacin.HCl]	101	122	96.7 (inactive)	97.9 (inactive)
COC(=O)C1=C(C)NC(C)=C(C(=O)OCCN2CCN(C(c3ccccc3)c3ccccc3)CC2)C1c1cccc([N+](=O)[O-])c1 (centres undefined) [Manidipine]	106	109	90.4 (inactive)	111 (inactive)
CN1CCN(CC(=O)N2c3ccccc3C(=O)Nc3cccnc32)CC1.Cl.Cl [Pirenzepine dihydrochloride]	107	121	97.4 (inactive)	95.9 (inactive)
COC(=O)[C@@H](N)Cc1ccc(O)c(O)c1.Cl [L-3,4-Dihydroxyphenylalanine methyl ester hydrochloride]	102	110	94.8 (inactive)	96.8 (inactive)
CCCCCCC=CCCCCCCCCC(=O)O [10(Z)-Heptadecenoic acid]	99.6	95.4	101 (inactive)	102 (inactive)
CSc1cccc(Nc2ncc3cc(-c4c(Cl)cccc4Cl)c(=O)n(C)c3n2)c1	37.3	6.26	145 (active)	150 (active)
O=C(O)c1cc(O)ccc1O [Gentisic acid]	104	100	98.5 (inactive)	93.5 (inactive)
CC(Nc1nc(N2CCCC2)nc2ccccc12)c1ccccc1 (centres undefined) [N-(1-phenylethyl)-N-[2-(1-pyrrolidinyl)-4-quinazolinyl]amine]	83.8	75.1	123 (active)	120 (inactive)
Cc1ccc(NC(=O)c2ccc(CN3CCN(C)CC3)cc2)cc1Nc1nccc(-c2cccnc2)n1 [Imatinib]	101	101	107 (inactive)	103 (inactive)
C=CC1(C)CC(=O)C2(O)C(C)(O1)C(OC(C)=O)C(O)C1C(C)(C)CCC(O)C12C (centres undefined) [Forskolin]	89.77 ± 0.53	105 ± 3.9	88.8 (inactive)	96.6 (inactive)
CC(C=CC=C(C)C=CC1=C(C)C(=O)CCC1(C)C)=CC=CC=C(C)C=CC=C(C)C=CC1=C(C)C(=O)CCC1(C)C [Canthaxanthin]	102 ± 4.6	104 ± 3.5	90 (inactive)	106 (inactive)
CC1CCN(C(=O)CC#N)CC1N(C)c1ncnc2[nH]ccc12 (centres undefined) [Tasocitinib]	110	110	89.1 (inactive)	73.7 (inactive)
Cc1nc2sccn2c(=O)c1CCN1CCC(=C(c2ccccc2)c2ccc(F)cc2)CC1 [Diacylglycerol kinase inhibitor I]	87.2	111	96 (inactive)	118 (inactive)
CC(O)CCCC(O)C=CC1C(O)CC(=O)C1CC=CCCCC(=O)O [19(R)-Hydroxy-prostaglandin E2]	98.1	92.7	95.7 (inactive)	92.1 (inactive)
NC1CCCCC1N.O=C([O-])C(=O)[O-].[Pt+2] (centres undefined) [Oxaliplatin]	87.5 ± 5.5	87.2 ± 18	97.9 (inactive)	121 (inactive)
C=C1C(=O)C23C(O)C1CCC2C12COC3(O)C(O)C1C(C)(C)CCC2O (centres undefined) [Rubescensin A]	90.8	99	96.2 (inactive)	100 (inactive)
CCOc1cc(N2CCC(O)CC2)ccc1Nc1ncc2c(n1)N(C)c1ccccc1C(=O)N2C	85.6	72.2	117 (inactive)	169 (active)
C[C@@H](c1nc(-c2ccc(C#N)cc2)cs1)[C@](O)(Cn1cncn1)c1ccc(F)cc1F	83.5	95	111 (inactive)	129 (inactive)
CCCCN1CCC(n2c(=O)[nH]c3ccccc32)CC1.O=C(O)C(=O)O [NS 521 oxalate]	98	102	86.7 (inactive)	98.3 (inactive)
CCOc1cc2ncnc(Nc3cccc(Br)c3)c2cc1OCC [Compound 56]	76.2	94	92.6 (inactive)	144 (active)
CC(C)C(N)C(=O)OCCOCn1cnc2c(=O)nc(N)[nH]c21 (centres undefined) [Valaciclovir]	99.8	104	102 (inactive)	109 (inactive)
NS(=O)(=O)c1cc2c(cc1Cl)NC(C1CC3C=CC1C3)NS2(=O)=O (centres undefined) [Cyclothiazide]	100	105	111 (inactive)	99.5 (inactive)
CC#CCOC(=O)c1c(C)nc2sc3c(c2c1N)CCC(O)C3 (centres undefined)	87.1	85.8	99.5 (inactive)	134 (inactive)

SMILES	cell number (HCC1569 [1])	cell number (TDF [2])	H1.0 immunofluorescence intensity (TDF [3])	H1.0 immunofluorescence intensity (HCC1569 [4])
COc1cc(C=CC(=O)c2ccc(O)cc2O)ccc1O [Homobutein]	95.5	101	92 (inactive)	100 (inactive)
CNC(=C[N+](=O)[O-])NCCSCc1ccc(CN(C)C)o1.Cl [Ranitidine hydrochloride]	101	113	91.6 (inactive)	85.1 (inactive)
CCCCCC(O)c1cccc(OCc2ccc3ccccc3n2)c1 (centres undefined)	103 and 102	107 and 102	104 (inactive) and 91.2 (inactive)	110 (inactive) and 101 (inactive)
CCCCCC=CCC=CCCCCCCCCC(=O)O [10(Z),13(Z)-Nonadecadienoic acid]	98.3	96.2	109 (inactive)	103 (inactive)
CCCCCCCCC#CCC#CCC#CCCCC(=O)O [5,8,11-Eicosatriynoic acid]	97.5 ± 3.3	97.3 ± 8	107 (inactive)	98.5 (inactive)
CC1C2CCC3C4CC=C5CC(N(C)C)CCC5(C)C4CCC32CN1C (centres undefined) [Conessine]	103	104	109 (inactive)	113 (inactive)
O=C(Nc1cc(C(=O)Nc2ccc(S(=O)(=O)[O-])cc2S(=O)(=O)[O-])cc(C(=O)Nc2ccc(S(=O)(=O)[O-])cc2S(=O)(=O)[O-])c1)Nc1cc(C(=O)Nc2ccc(S(=O)(=O)[O-])cc2S(=O)(=O)[O-])cc(C(=O)Nc2ccc(S(=O)(=O)[O-])cc2S(=O)(=O)[O-])c1.[Na+].[Na+].[Na+].[Na+].[Na+] [NF449 octasodium salt]	97.4	92.8	89.6 (inactive)	108 (inactive)
COc1ccc2c(c1OC)C(=O)OC2C1c2c(cc3c(c2OC)OCO3)CCN1C (racemic)	98.6	96.2	105 (inactive)	94.1 (inactive)
CCCCCC=CCC=CCC=CCCCCC(=O)O [6(Z), 9(Z), 12(Z)-Octadecatrienoic Acid]	101	93.2	91.1 (inactive)	105 (inactive)
Cl.Cl.OCCN1CCN(CCCN2c3ccccc3C=Cc3ccccc32)CC1	102	98.8	99.1 (inactive)	106 (inactive)
N[C@@H](Cc1ccc(O)c(I)c1)C(=O)O [3-Iodo-L-tyrosine]	108	110	87.8 (inactive)	88.9 (inactive)
Cc1ccc(S(=O)(=O)N2c3ccccc3Oc3ccccc32)cc1 [10-[(4-methylphenyl)sulfonyl]-10H-phenoxazine]	53.5	11.3	161 (active)	154 (active)
CNCC(O)c1cccc(O)c1.Cl (centres undefined) [Phenylephrine hydrochloride]	107	101	97.5 (inactive)	94.3 (inactive)
C=CC1CN2CCC1CC2C(O)c1ccnc2ccc(OC)cc12.C=CC1CN2CCC1CC2C(O)c1ccnc2ccc(OC)cc12.O=S(=O)(O)O (centres undefined) [Quinidine sulfate]	99	99.9	95.4 (inactive)	112 (inactive)
O=C(ON1C(=O)CCC1=O)N1CCN(C(c2ccc(Cl)cc2)c2ccc(Cl)cc2)CC1	77.8	82.1	112 (inactive)	126 (inactive)
Cl.NCCCCC(=O)O [5-Aminovaleric acid hydrochloride]	102	107	96.1 (inactive)	91.6 (inactive)
CC1OC(OCC2OC(Oc3cc(O)c4c(c3)OC(c3ccc(O)cc3)CC4=O)C(O)C(O)C2O)C(O)C(O)C1O (centres undefined) [Narirutin]	101	103	94.7 (inactive)	80.9 (inactive)
CC(C)(C(=O)O)c1ccc(C(O)CCCN2CCC(C(O)(c3ccccc3)c3ccccc3)CC2)cc1.Cl (centres undefined) [Fexofenadine hydrochloride]	105	111	91.2 (inactive)	90.5 (inactive)
Cc1ccc(S(=O)(=O)NC(Cc2ccccc2)C(=O)CCl)cc1 [N-p-Tosyl-L-phenylalanine chloromethyl ketone]	85.5	84.6	102 (inactive)	113 (inactive)
CC(=O)OCC=C(C)C=CC=C(C)C=CC1=C(C)CCCC1(C)C [Vitamin A acetate]	98.7	107	91.8 (inactive)	119 (inactive)
COc1cc(C(O)CO)ccc1OS(=O)(=O)[O-].[K+] (centres undefined) [MHPG sulfate potassium]	102	105	89.9 (inactive)	121 (inactive)
CN1C(C)(C)CCCC1(C)C.O=C(O)C(O)C(O)C(=O)O [Pempidine tartrate]	105	94.9	99.5 (inactive)	99.4 (inactive)
COC(=O)C=Cc1cc(O)ccc1O [2,5-Dihydroxycinnamic acid methyl ester]	104	103	91.7 (inactive)	93.6 (inactive)
